Rows were chosen to be rich in hits. Some 0.65% of all compounds tested hit in one or more screens of this group.
CatG inh – cathepsin G (human) inhibition; purified enzyme, AMC-tetrapeptide fluorescence, pooled mixtures; inhibition, % at 5 µM (by protocol); hit rate 0.2% among 62,000;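 active = inhibition above 20% in each of the two mixture wells holding the compound; inactive = inhibition of 20% or less in either well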;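 also: 0% = enzyme control without mixture and 100% = blank lacking enzyme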
FXIIa inh mix – inhibitors of human coagulation factor XIIa, pooled mixtures; hit rate 0.2% among 62,000; AID 684; inhibition, % at 5 µM; P00748; purified FXIIa, fluorogenic substrate;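 also: 0% = enzyme without compound and 100% = no enzyme blank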
C1s block – human complement C1s inhibition. hit rate 0.16% among 62,000. mean inhibition % of two 10-compound mixtures (active compounds read high), % at 5 µM (by protocol). purified C1s, fluorogenic AMC substrate, pooled mixtures. P09871;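 active = inhibition above 20% in each of the two 10-compound mixture wells holding the compound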;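 also: 0% = enzyme wells lacking compound mixture and 100% = no-enzyme blank wells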
Target sequence (P09871 16-437 limits assumed): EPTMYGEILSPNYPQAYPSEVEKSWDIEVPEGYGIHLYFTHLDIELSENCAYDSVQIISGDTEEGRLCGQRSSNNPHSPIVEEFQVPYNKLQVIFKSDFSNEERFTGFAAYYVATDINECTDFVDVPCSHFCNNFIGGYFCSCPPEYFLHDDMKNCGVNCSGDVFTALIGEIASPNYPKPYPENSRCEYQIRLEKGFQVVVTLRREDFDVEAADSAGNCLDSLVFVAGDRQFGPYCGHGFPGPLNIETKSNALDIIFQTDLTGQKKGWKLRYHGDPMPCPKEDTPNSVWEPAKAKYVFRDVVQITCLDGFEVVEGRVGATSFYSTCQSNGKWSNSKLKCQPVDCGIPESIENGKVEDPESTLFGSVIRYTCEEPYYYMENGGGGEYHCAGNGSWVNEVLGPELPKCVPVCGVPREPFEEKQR
Target sequence (P09871 438-688 limits assumed): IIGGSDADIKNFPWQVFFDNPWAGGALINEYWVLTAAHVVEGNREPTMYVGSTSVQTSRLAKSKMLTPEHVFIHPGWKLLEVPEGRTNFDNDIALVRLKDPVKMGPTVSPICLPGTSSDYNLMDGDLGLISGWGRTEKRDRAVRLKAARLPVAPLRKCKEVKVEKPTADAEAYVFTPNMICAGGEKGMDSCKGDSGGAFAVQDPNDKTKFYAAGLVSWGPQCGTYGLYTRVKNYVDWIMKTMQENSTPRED
FXIa inh mix – inhibitors of human coagulation factor XIa, pooled mixtures; purified FXIa, fluorogenic substrate; inhibition, % at 5 µM; hit rate 0.19% among 62,000;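 also: each value is inhibition by a whole ten-compound pool holding the compound; 0% = enzyme with no mixture and 100% = wells lacking enzyme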
Ec RNAP inh – Escherichia coli RNA polymerase inhibition; inhibition, %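 (tested at 10 µM)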; hit rate 0.2% among 62,000; E. coli RNA polymerase, fluorescence transcription assay; in the data active = inhibition above about 20%;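 also: 0% = enzyme without compound and 100% = no enzyme blank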
The depositor's hits bear a star; nt = no result given. Rule as the data show it, unless noted: active = inhibition above about 20% (passing the limit was not always enough); inactive = the rest.

SMILES | CatG inh | FXIIa inh mix | C1s block | FXIa inh mix | Ec RNAP inh
CCOc1ccc(-c2nc(CSCC(=O)NCCN3CCOCC3)c(C)o2)cc1 | 7.0 | 5.9 | 1.3 | 9.6 | 0.6
CC(NC(=O)c1ccc(F)cc1)C(c1cccs1)N1CCN(C)CC1 (stereo not drawn) | 10.8 | 4.2 | -2.1 | -0.3 | 13.2
O=C(NCc1ccco1)C(Cc1ccccc1)N1C(=O)c2ccccc2C1=O (stereo not drawn) | -2.4 | 3.8 | 1.0 | 25.6* | 2.0
CC(C)Oc1ccc(C2CC(=O)NC3=C2C(=O)CCC3)cc1 (stereo not drawn) | 8.2 | 2.6 | -1.5 | 7.1 | 22.5*
COc1cc(NC(=O)CN2C(=O)NC(C)(CCC(C)C)C2=O)cc(OC)c1 (stereo not drawn) | 11.1 | 3.5 | 6.2 | 2.0 | 7.0
Cc1nc(-c2cccc(S(=O)(=O)N3CCOCC3)c2)cs1 | 9.5 | 10.3 | 7.2 | 4.7 | 9.5
CC(=O)Oc1oc(-c2ccccc2)nc1/C=N/c1ccccn1 | nt | nt | nt | nt | 11.7
COc1cccc(N2C(=O)N(c3ccccc3Cl)C3CS(=O)(=O)CC32)c1 (stereo not drawn) | 16.6 | 3.0 | 23.0* | 9.2 | 14.8
CCC(C)c1ccc(O)c(N)c1 (stereo not drawn) | 5.8 | 1.4 | 12.5 | 3.1 | 28.2*
Nc1cc(N)nc(SCCOc2ccccc2)n1 | -12.9 | 7.5 | -73.8 | -10.5 | -0.1
CCCCN1CC(C(=O)NC2CCCCC2)CC1=O (stereo not drawn) | -1.8 | 7.2 | -23.2 | -8.2 | 6.5
COc1ccc(S(=O)(=O)Nc2ccc(O)c3ccccc23)cc1 | 10.2 | 9.1 | 14.2 | 7.5 | 23.9*
CCN(CC)C(=O)CSc1nc2ccccc2c(=O)n1OC | 2.5 | -19.1 | -31.5 | 1.3 | -2.4
COc1ccc2c(c1)CCc1c(C(=O)NC3CCCCC3)noc1-2 | 74.4* | 1.4 | 2.9 | 25.6 | -7.7
Cn1c(Cn2c(=O)sc3ccccc32)nnc1SCC(=O)Nc1ccc2c(c1)OCO2 | 5.2 | 3.6 | 5.6 | 0.2 | 4.4
O=c1oc(-c2cccc(S(=O)(=O)N3CCOCC3)c2)nc2ccccc12 | 49.3* | 1.7 | 16.7 | 3.8 | 1.8
CCOC(=O)C(C)On1c(SC(C)C(=O)OCC)nc2ccccc2c1=O (stereo not drawn) | 1.2 | 48.9* | -6.8 | 11.6 | 2.9
CCOC(=O)N1CCN(C(=O)c2ccc3c(=O)n(Cc4ccccc4)c(=S)[nH]c3c2)CC1 | -1.7 | -3.6 | -5.4 | 57.2* | 10.4
O=C(C1CCC(CNS(=O)(=O)c2cccs2)CC1)N1CCCCC1 (stereo not drawn) | 8.6 | -14.5 | -1.5 | -2.2 | 9.0
CCCCS(=O)(=O)NC1=NCN(C2CCN(Cc3ccccc3)CC2)CN1 | 1.9 | -9.2 | -19.4 | -1.4 | 2.9
Cc1cc(C(=O)OCC(=O)Nc2ccc(F)cc2F)c(C)o1 | 11.0 | 1.1 | 11.6 | 8.9 | 8.6
CCCC1(CCC)NC(=O)N(CC(=O)Nc2cccc(OC)c2)C1=O | 13.0 | 13.9 | 13.8 | 7.3 | 40.4*
COc1ccc2c(c1)CCc1c(C(=O)NCCN3CCOCC3)noc1-2 | 57.8* | 5.2 | -25.0 | 11.3 | -15.3
CN(C)c1ccc(CN(C)C2CCCCC2)cc1 | -3.4 | 1.5 | 9.8 | 3.5 | 4.1
COCC(C)NC(=O)c1noc2c1CCc1cc(OC)ccc1-2 (stereo not drawn) | 39.4* | -0.2 | 12.1 | 6.2 | 1.4
SMILES | CatG inh | FXIIa inh mix | C1s block | FXIa inh mix | Ec RNAP inh
O=c1oc(-c2cccnc2)nc2ccccc12 | 56.3* | 2.0 | 14.6 | 3.0 | -0.3
COc1ccc2c(c1)CCc1c(C(=O)NCc3ccco3)noc1-2 | 56.2* | 12.6 | 11.1 | 14.8 | 2.1
COc1ccc(S(=O)(=O)N2CCC(C(N)=O)CC2)cc1 | 47.9 | -12.1 | -8.5 | 30.8* | 0.6
COc1cccc(-c2cc(C(=O)NCCN3CCOCC3)no2)c1 | 6.2 | -0.2 | 1.3 | 4.4 | 0.3
CSCCC(NC(=O)c1ccccc1)C(=O)NCc1ccco1 (stereo not drawn) | 5.5 | 2.6 | 0.2 | 4.2 | -0.7
Cc1ccc(Cn2ncc3c(N4CCN(c5ccccc5C)CC4)ncnc32)cc1 | 19.6 | 4.2 | 22.1* | 13.0 | 8.2
C=CCOc1nc(-c2ccncc2)nc2ccccc12 | nt | nt | nt | nt | 2.6
O=C(COC(=O)c1cnccn1)c1ccc(OC(=O)c2ccccc2)cc1 | 9.2 | -10.1 | 26.4* | 11.7 | 13.5
CCOC(=O)Nc1ccc(S(=O)(=O)Nn2cnnc2)cc1 | -0.8 | 3.4 | -0.4 | 6.0 | 6.3
O=C(COC(=O)CCC(=O)c1ccc2c(c1)OCCO2)NCc1ccc2c(c1)OCO2 | -1.0 | 1.4 | -0.8 | 1.2 | 1.2
Cc1cc(N2CCC3(CC2)OCCO3)n2nc(C)c(-c3ccc(Cl)cc3)c2n1 | -0.8 | 11.5 | 0.2 | 10.3 | -8.1
O=C(NCc1ccc2c(c1)OCO2)c1cccc(N2CCCC2=O)c1 | 11.2 | 27.4* | 14.6 | 4.5 | 1.2
CCOC(=O)C1CCCN(c2nc3ccccc3nc2C(C#N)C(=O)OC(C)COC)C1 (stereo not drawn) | 0.8 | 3.5 | -30.6 | 11.9 | 21.3*
Cc1ccc(Cn2ncc3c(N4CCOCC4)ncnc32)cc1 | nt | nt | nt | nt | 10.5
CC(C)CC(C(=O)NCc1ccccn1)N1C(=O)c2ccccc2C1=O (stereo not drawn) | 10.9 | -0.6 | 14.5 | 2.3 | 5.2
COCCNC(=O)c1noc2c1CCc1cc(OC)ccc1-2 | 49.9* | -14.3 | 15.7 | 5.1 | -4.9
COc1ccccc1N=Cc1nc(-c2ccccc2)oc1OC(C)=O | 26.4* | 5.6 | 8.5 | 50.1* | 14.5
COc1ccc(NC(=O)c2ccco2)cc1N | -3.8 | 8.6 | -8.5 | 11.3 | -4.5
Cc1cccc(NC(=O)c2cc(N3CCOCC3)nc3ccccc23)c1 | nt | nt | nt | nt | 20.6*
CC(NS(=O)(=O)c1ccc(F)cc1)C(c1cccs1)N1CCN(C)CC1 (stereo not drawn) | -4.0 | 4.6 | -3.5 | 2.4 | 21.5*
Nc1cc(N)nc(SCCOc2ccccc2F)n1 | 14.2 | 2.0 | 30.2 | 77.3* | 5.0
O=C(NCc1cccs1)C1CC(=O)N(c2ccccc2)C1 (stereo not drawn) | -3.6 | -19.9 | 0.3 | 0.2 | -0.8
COc1ccc(S(=O)(=O)N2CCCC(C(=O)O)C2)cc1 (stereo not drawn) | -2.5 | -12.7 | -5.0 | 3.7 | 2.4
COc1ccc2c(c1)CCc1c(C(=O)NCCCn3ccnc3)noc1-2 | 36.4* | 3.9 | -4.3 | 3.5 | 2.8
CCOC(=O)Cc1csc(-n2sc3ccccc3c2=O)n1 | 10.3 | 31.0* | -8.5 | -1.0 | 7.2
O=C(C1CCC(CNS(=O)(=O)c2cccc3cccnc23)CC1)N1CCCC1 (stereo not drawn) | -1.6 | 22.2* | -32.0 | 1.3 | 4.2
O=C1CC(Cc2ccccc2)C(=O)N1CCCn1ccnc1 (stereo not drawn) | 10.4 | 1.6 | 4.7 | 0.3 | 6.4
COc1ccc(NC(=O)CSC2CC(=O)N(c3ccc4c(c3)OCCO4)C2=O)cc1 (stereo not drawn) | 2.2 | 11.4 | 3.2 | 8.6 | -8.1
CC(C)c1ccc(O)c(N)c1 | 28.9 | 0.1 | 7.2 | 1.3 | 5.6
CCOC(=O)Cn1c(=O)oc2cc(S(=O)(=O)Nc3ccc(F)cc3)ccc21 | -2.0 | 3.6 | -2.1 | 1.0 | 2.6
